High-throughput results as filed in PubChem.
This is one part of a sample in which hits are shown more often than they occur.
T cruzi growth-1 – inhibitors of T. cruzi proliferation. T. cruzi beta-gal in NIH3T3, GalScreen luminescence, 90 h. inhibition, % at 8.34 µM. AID 624255. actives 5.9% (n = 77,000);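 active = mean inhibition above about 93%, with at least 55% of replicates each passing it, limit read from the data, passing the limit was not always enough; inconclusive = only one of those two conditions holds; inactive = neither condition holds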
C diff growth – inhibitors of Clostridium difficile growth. AID 1259249. Clostridium difficile clinical isolate growth, OD600, 24 h; active compounds read low. actives 0.25% (n = 86,000). growth activity, negative = inhibition, % at 16 µg/mL (by protocol);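 active = mean growth activity at or below -80% and every replicate also at or below -80%; inconclusive = mean at or below -80% but some replicate above -80%; inactive = mean growth activity above -80%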;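 also: 0% = DMSO wells and -100% = levofloxacin 16 µg/mL wells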
T cruzi growth-2 – inhibitors of T. cruzi proliferation; AID 651739; actives 72% (n = 5,600); inhibition, % at 8.35 µM; T. cruzi beta-gal in NIH3T3, GalScreen luminescence, 90 h; shares compounds with T cruzi growth-1;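 active = mean replicate inhibition above about 95% and at least 55% of replicates individually reaching it, limit read from the data; inconclusive = only one of the two criteria is met; inactive = neither criterion is met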
T cruzi growth-3 – inhibitors of T. cruzi proliferation; shares compounds with T cruzi growth-1; T. cruzi beta-gal in NIH3T3, GalScreen luminescence, 90 h; inhibition, % at 2.09 µM; actives 21% (n = 5,600);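 active = mean inhibition above about 95%, with at least 55% of replicates also reaching it, limit read from the data; inconclusive = meets just one of the two conditions; inactive = meets neither condition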;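 also: plate controls were neutral control median for no effect and positive control median for full effect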
NIH3T3 tox – kills mouse NIH/3T3 fibroblasts; shares compounds with T cruzi growth-1; NIH/3T3 viability, CellTiter-Glo ATP luminescence, 90 h; cytotoxicity (signal decrease), % at 8.35 µM; actives 14% (n = 5,600);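 active = mean signal decrease across replicates above about 35% based on untreated-well scatter, with enough replicates individually passing, limit read from the data; inconclusive = no rule stated though some were filed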;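 also: 0% = median of neutral control wells and 100% = median of positive control wells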
3T3 cytotox 2 – kills mouse NIH/3T3 fibroblasts; shares compounds with T cruzi growth-1; NIH/3T3 viability, CellTiter-Glo ATP luminescence, 90 h; inhibition, % at 24.9 µM; actives 56% (n = 5,600);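 active = mean loss of cell viability signal at or above a set limit, and enough replicates individually reaching it; inconclusive = meets only the mean limit or only the replicate share; inactive = meets neither condition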;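 also: 0% = median of neutral control wells and 100% = median of positive control wells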
An asterisk follows results filed as active; ? = inconclusive; · = no result shown; ! = repeats disagree.

SMILES	T cruzi growth-1	C diff growth	T cruzi growth-2	T cruzi growth-3	NIH3T3 tox	3T3 cytotox 2
C[C@@H]1CN([C@H](C)CO)S(=O)(=O)c2ccc(/C=C/c3ccccc3)cc2O[C@@H]1CN(C)Cc1cncnc1	90.4	-13.6	·	·	·	·
CCCNC(=O)C[C@H]1CC[C@H]2[C@@H](COc3ccc(NC(=O)CCC)cc3C(=O)N2C)O1	-19.8	-0.9	·	·	·	·
C[C@H](CO)N1C[C@H](C)[C@H](CN(C)S(=O)(=O)c2ccc(F)cc2)Oc2cc(C#Cc3ccncc3)ccc2S1(=O)=O	114.3*	9.3	92.2	45.5	?	64.8*
CC(C)CC#Cc1ccc2c(c1)O[C@@H](CN(C)C(=O)C1CC1)[C@H](C)CN([C@@H](C)CO)S2(=O)=O	104.2*	·	103.8*	59.2	28.0	54.9*
C[C@H](CO)N1C[C@H](C)[C@@H](CN(C)C(=O)Nc2ccccc2F)Oc2ncc(-c3cccc(F)c3)cc2C1=O	50.6	-11.3	·	·	·	·
CC(C)NC(=O)N(C)C[C@@H]1Oc2cc(C#Cc3cccc(F)c3)ccc2S(=O)(=O)N([C@H](C)CO)C[C@@H]1C	60.9	-14.8	·	·	·	·
CC(C)CC#Cc1ccc2c(c1)O[C@H](CN(C)C(=O)C1CCCCC1)[C@H](C)CN([C@@H](C)CO)S2(=O)=O	111.9*	-6.1	102.1*	103.3*	28.8	104.4*
COc1ccc(CN(C)C[C@H]2Oc3c(NS(=O)(=O)c4ccc(C)cc4)cccc3C(=O)N([C@H](C)CO)C[C@@H]2C)cc1	16.6	8.3	·	·	·	·
CC(C)NC(=O)N1[C@H](C#N)[C@H](c2ccc(C#CC3CCCC3)cc2)[C@@H]1CO	·	0.5	·	·	·	·
C[C@@H]1CN([C@@H](C)CO)C(=O)c2ccccc2-c2ccccc2CO[C@@H]1CN(C)S(=O)(=O)c1cccs1	115.1*	3.0	92.3	6.6	1.8	?
Cc1cc(C(=O)Nc2cccc3c2O[C@@H](CN(C)Cc2ccncc2)[C@H](C)CN([C@@H](C)CO)C3=O)n(C)n1	16.1	-1.6	·	·	·	·
C[C@@H]1CN([C@@H](C)CO)C(=O)c2cc(NC(=O)NC3CCCCC3)ccc2O[C@@H](C)CCCCO[C@@H]1CN(C)Cc1ccccc1	-69.1	0.2	·	·	·	·
C[C@@H]1CN([C@H](C)CO)C(=O)c2cc(/C=C/c3ccccc3)cnc2O[C@H]1CN(C)C(=O)Nc1ccccc1F	124.3*	-11.2	109.2*	104.2*	10.3	?
CC(C)CC#Cc1ccc2c(c1)O[C@H](CN(C)Cc1ccncc1)[C@@H](C)CN([C@@H](C)CO)S2(=O)=O	130.1*	20.4	94.0	111.0*	?	106.0*
C[C@@H]1CCCCO[C@H](CN(C)C(=O)C2CCCCC2)[C@H](C)CN([C@H](C)CO)C(=O)c2cc(NS(=O)(=O)c3ccc(Cl)cc3)ccc2O1	?	9.2	104.7*	74.2	-6.8	51.7*
Cn1cnc(S(=O)(=O)N2CCCCN3[C@H](C2)[C@H](c2ccc(C#CC4CCCC4)cc2)[C@@H]3CO)c1	31.9	-5.1	·	·	·	·
CC(C)CC#Cc1ccc2c(c1)O[C@@H](CN(C)Cc1ccccn1)[C@@H](C)CN([C@@H](C)CO)S2(=O)=O	115.9*	·	104.8*	61.7	4.4	102.4*
COc1ccc(S(=O)(=O)Nc2ccc3c(c2)C(=O)N([C@@H](C)CO)C[C@@H](C)[C@@H](CN(C)C(=O)Nc2ccc(C(F)(F)F)cc2)O3)cc1	76.4	11.1	·	·	·	·
O=C(Nc1ccccc1)N1CCCCN2[C@H](C1)[C@@H](c1ccc(C#Cc3ccccc3)cc1)[C@@H]2CO	59.6	14.4	·	·	·	·
COc1ccc(S(=O)(=O)N(C)C[C@@H]2OCCCC[C@H](C)Oc3ccc(NS(=O)(=O)c4ccc(F)cc4)cc3C(=O)N([C@@H](C)CO)C[C@H]2C)cc1	105.4*	5.1	108.6*	39.7	-15.3	4.9
C[C@@H]1CN([C@H](C)CO)C(=O)c2cc(NC(=O)Cn3cnnn3)ccc2O[C@H]1CN(C)Cc1ccc(Cl)c(Cl)c1	-14.7	-3.2	·	·	·	·
Cc1ccc(S(=O)(=O)N[C@@H]2CC[C@H](CC(=O)NCc3ccc(Cl)c(Cl)c3)O[C@H]2CO)cc1	-23.8	-1.0	·	·	·	·
CCCNC(=O)C[C@@H]1C[C@@H]2c3cc(NC(=O)COC)ccc3O[C@@H]2[C@@H](CO)O1	30.5	4.4	·	·	·	·
C[C@@H]1CCCCO[C@@H](CN(C)C(=O)C2CCCCC2)[C@@H](C)CN([C@H](C)CO)C(=O)c2cc(N(C)C)ccc2O1	35.3	-17.2	·	·	·	·
C[C@@H]1CN([C@@H](C)CO)S(=O)(=O)c2ccc(-c3ccncc3)cc2O[C@H]1CN(C)Cc1ccccc1	?	-3.5	92.4	98.8*	75.8*	95.7*
SMILES	T cruzi growth-1	C diff growth	T cruzi growth-2	T cruzi growth-3	NIH3T3 tox	3T3 cytotox 2
O=C(C[C@H]1CC[C@@H](NS(=O)(=O)c2ccc(F)cc2)[C@H](CO)O1)NC1CCC1	118.6*	0.5	46.6	27.7	7.6	14.9
CC(C)CC#Cc1cnc2c(c1)C(=O)N([C@H](C)CO)C[C@@H](C)[C@H](CN(C)C(=O)Nc1cc(F)ccc1F)O2	106.7	-6.9	·	·	·	·
CN(C)C(=O)c1cccc(-c2ccc([C@H]3[C@H](CO)N4CCCCN(C(=O)C5CCCC5)C[C@@H]34)cc2)c1	?	-9.2	99.1*	93.6	-5.6	21.0
C[C@H]1CN([C@@H](C)CO)S(=O)(=O)c2ccc(C#CC3CC3)cc2O[C@@H]1CN(C)C(=O)c1ccccc1	98.8*	-6.9	100.7*	76.1	10.3	?
C[C@@H]1CN([C@H](C)CO)C(=O)c2cc(NC(=O)Nc3ccccc3)ccc2O[C@@H]1CN(C)C	8.5	4.4	·	·	·	·
C[C@H]1CN([C@@H](C)CO)C(=O)c2cc(/C=C/c3ccccc3)cnc2O[C@H]1CN(C)S(=O)(=O)c1cn(C)cn1	29.6	-0.6	·	·	·	·
O=S(=O)(Cc1ccccc1)N1CCCCN2[C@H](CO)[C@@H](c3ccc(C#Cc4ccccc4)cc3)[C@@H]2C1	92.4	17.1	·	·	·	·
COc1ccc(S(=O)(=O)Nc2ccc3c(c2)C(=O)N([C@H](C)CO)C[C@H](C)[C@@H](CN(C)S(=O)(=O)c2ccc(OC)cc2)OCCCC[C@H](C)O3)cc1	?	3.2	110.7*	50.7	5.9	13.4
C[C@H](CO)N1C[C@H](C)[C@H](CN(C)C(=O)Nc2ccc3c(c2)OCO3)OCCCC[C@H](C)Oc2ccc(NC(=O)C3CCCCC3)cc2C1=O	97.3*	-2.6	108.6*	46.4	-10.2	-19.2
C[C@@H]1CN([C@H](C)CO)C(=O)c2cccc(NC(=O)Nc3ccc4c(c3)OCO4)c2O[C@H]1CN(C)C(=O)Nc1ccc(C(F)(F)F)cc1	44.4	0.9	·	·	·	·
CC(C)C#Cc1ccc([C@H]2[C@H]3CN(C(=O)c4ccc5c(c4)OCO5)CC(=O)N3[C@H]2CO)cc1	·	13.4	·	·	·	·
COCC#Cc1ccc([C@H]2[C@@H](CO)N3CCCCN(S(=O)(=O)c4cccc(OC)c4)C[C@H]23)cc1	92.1	16.8	·	·	·	·
Cc1noc(C)c1S(=O)(=O)Nc1ccc2c(c1)C(=O)N([C@@H](C)CO)C[C@@H](C)[C@H](CN(C)Cc1ccc3c(c1)OCO3)OCCCC[C@H](C)O2	60.6	9.7	·	·	·	·
COc1ccc(C#Cc2ccc([C@@H]3[C@@H](CO)N4CCCCN(C(=O)Nc5ccccc5F)C[C@H]34)cc2)cc1	103.0	6.2	·	·	·	·
